Hits are enriched below; roughly 3% of the tested compounds scored in any of these assays.
GDH-TPI counter-1 – GDH-TPI coupling enzyme inhibitors, primary screen, artefact control for M. tuberculosis FBA inhibitor project, biochemical, absorbance, full deck. AID 588335, 2011. GDH-TPI coupled enzyme counterscreen, NADH absorbance. inhibition, % at 4.8 µM. actives 1.2% (n = 360,000); in the data active = inhibition above about 30%;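 note: 0% = DMSO wells and 100% = wells lacking the enzyme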
FadD28 binding – inhibitors of FadD28 bisubstrate probe binding, primary screen, biochemical, fluorescence polarization, single point; actives 0.22% (n = 360,000); inhibition, % at 12.5 µM; AID 588549, 2011; Mycobacterium tuberculosis FadD28 fatty-acid-AMP ligase; in the data active = inhibition above about 8.5%, passing the limit was not always enough
Rv3671c inh – Rv3671c serine protease inhibitors, primary screen, biochemical, fluorescence polarization, M. tuberculosis H37Rv | P9WHR9 | inhibition, % at 5.96 µM | actives 0.048% (n = 320,000) | AID 2606, 2010; in the data active = inhibition above about 38%;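 note: extracellular domain of Rv3671c used as enzyme; 0% = enzyme with DMSO and 100% = no enzyme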
Target sequence (P9WHR9 whole entry, looked up, the tested form may be a part): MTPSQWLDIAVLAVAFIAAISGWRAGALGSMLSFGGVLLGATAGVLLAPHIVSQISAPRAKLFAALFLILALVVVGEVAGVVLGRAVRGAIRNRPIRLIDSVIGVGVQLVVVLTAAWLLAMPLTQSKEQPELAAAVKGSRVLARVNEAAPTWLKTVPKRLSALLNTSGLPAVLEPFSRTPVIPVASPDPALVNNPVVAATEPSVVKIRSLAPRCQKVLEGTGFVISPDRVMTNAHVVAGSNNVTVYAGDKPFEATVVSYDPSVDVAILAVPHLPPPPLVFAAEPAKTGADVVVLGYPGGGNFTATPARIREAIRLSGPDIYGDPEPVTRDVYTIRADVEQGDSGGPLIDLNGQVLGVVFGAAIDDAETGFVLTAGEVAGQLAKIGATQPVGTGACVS
Mtb BioA inh – M. tuberculosis BioA enzyme inhibitors, primary screen, biochemical, plate reader, single point, HTS | 7,8-diaminopelargonic acid synthase BioA (Mycobacterium tuberculosis) | purified M. tuberculosis BioA enzyme | inhibition, % at 9.99 µM | actives 0.096% (n = 360,000) | AID 602481, 2012; in the data active = inhibition above about 40%
FBA Mtb inh – Mtb FBA enzyme inhibitors, primary screen, biochemical, fluorescence, strain H37Rv. inhibition, % at 1 µM. purified M. tuberculosis FBA, fluorescence read-out. Fructose-bisphosphate aldolase (Mycobacterium tuberculosis (strain ATCC 25618 / H37Rv)), …. actives 2.3% (n = 360,000);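 note: 0% = vehicle and 100% = reference inhibitor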
Mtb FBA inh conf – M. tuberculosis aldolase blockers, biochemical, fluorescence, strain H37Rv, confirmation. shares compounds with FBA Mtb inh. purified M. tuberculosis FBA, fluorescence read-out. inhibition, % at 1 µM. actives 78% (n = 5,600);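 note: 0% = vehicle wells and 100% = reference inhibitor wells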
GDH-TPI counter-2 – GDH-TPI coupling enzyme inhibitors, artefact control for M. tuberculosis FBA inhibitor project, biochemical, fluorescence, high throughput; actives 81% (n = 5,600); AID 652141, 2013; inhibition, % at 1 µM; GDH-TPI coupled enzyme counterscreen; shares compounds with FBA Mtb inh; in the data active = inhibition above about 10%
Active calls of the source: *; . = no result shown; + = active, no number. Cut-off read from the data, not from the text of the source, unless noted: active = inhibition above about 27%; inactive = the rest.

SMILES | GDH-TPI counter-1 | FadD28 binding | Rv3671c inh | Mtb BioA inh | FBA Mtb inh | Mtb FBA inh conf | GDH-TPI counter-2
CCCC(=O)NC(c1ccco1)c1cc(Cl)c2cccnc2c1O (stereo unspecified) | 0 | -1 | 9 | -5 | 0 | . | .
CNC(=O)Oc1ccc(-c2cn3cc(C)ccc3n2)cc1 | 13 | -2 | 5 | . | 47* | 38* | 34*
COc1ccc(C2Nc3ccccc3C(=O)N2NS(=O)(=O)c2ccc(C)cc2)cc1 (stereo unspecified) | 7 | 1 | -7 | . | 19 | . | .
Nc1cc(Cl)ccc1C(=O)OCC(=O)N1CCOCC1 | 9 | 0 | -9 | -2 | 44* | 63* | 53*
Cc1c(CCC(=O)NCC(=O)NCC(=O)O)c(=O)oc2cc3oc4c(c3cc12)CCCC4 | 21 | 0 | 12 | -3 | 35* | -3 | -4
Cc1c(C)c2ccc(OCC(=O)Nc3ccc(S(N)(=O)=O)cc3)c(C)c2oc1=O | 12 | 0 | -12 | . | 41* | 78* | 73*
COc1ccc2[nH]c(C(=O)NCCN3CCOCC3)cc2c1 | 2 | 0 | 4 | -4 | 77* | 43* | 35*
Cc1ccc(S(=O)(=O)Nc2cccc3c2O[C@@H](CN(C)Cc2ccncc2)[C@H](C)CN([C@@H](C)CO)C3=O)cc1 | . | . | . | -1 | . | . | .
C#CCN1C(=O)C(O)(CC(=O)/C=C/C=C/c2ccccc2)c2ccccc21 (stereo unspecified) | 15 | 0 | -6 | . | 0 | . | .
Oc1ccc(-c2nc3cnccn3c2Nc2ccc3c(c2)OCCO3)cc1 | 23 | -2 | 2 | 21 | 0 | . | .
Cc1ccc2nc(-c3ccc(Br)cc3)cc(C(=O)NCC3CCCO3)c2c1 (stereo unspecified) | 19 | 1 | . | -1 | 2 | . | .
COCC#Cc1cnc2c(c1)C(=O)N([C@H](C)CO)C[C@H](C)[C@@H](CN(C)C(=O)C1CCC1)O2 | . | . | . | -4 | . | . | .
COCCCNC1=C(Cl)C(=O)c2ccccc2C1=O | 6 | -2 | -1 | 3 | -1 | . | .
COCC(=O)N(C)C[C@@H]1Oc2ncc(-c3ccccc3OC)cc2C(=O)N([C@H](C)CO)C[C@H]1C | . | . | . | 2 | . | . | .
NS(=O)(=O)c1ccc(CCNC(=O)c2cc(=O)[nH]c3ccccc23)cc1 | 14 | -3 | -2 | -1 | 4 | . | .
O=C(CN1C(=O)/C(=C\c2cccc(Br)c2)Oc2ccccc21)NCCCN1CCOCC1 | 15 | -1 | -7 | -1 | 33* | 162* | 130*
C[C@@H]1CN([C@H](C)CO)C(=O)CCCn2nncc2CO[C@@H]1CN(C)Cc1ccc(Oc2ccccc2)cc1 | . | . | . | 2 | . | . | .
N#Cc1cc2cc3c(cc2nc1N1CCCCC1)OCCO3 | 13 | -4 | -3 | -1 | 47* | 55* | 42*
CCC1S/C(=N/N=C/c2ccco2)N(Cc2ccccc2C)C1=O (stereo unspecified) | 12 | -3 | 0 | . | -1 | . | .
CCc1c(C)c2ccc(OC(C)C(=O)NC(Cc3c[nH]c4ccc(O)cc34)C(=O)O)c(C)c2oc1=O (stereo unspecified) | 27 | 0 | 3 | 3 | 43* | . | +
Nc1nnc(-c2ccc(Cl)cc2)o1 | 2 | -3 | -5 | -1 | 9 | . | .
Cc1ccc(Cn2nnnc2CN2CCC(NC(=O)c3ccc(Br)cc3)CC2)cc1 | 2 | -1 | 2 | -1 | 2 | . | .
CN1C(=O)c2ccc(NC(=O)c3cccc(N4C(=O)CCC4=O)c3)cc2C1=O | 8 | 0 | -3 | . | 28* | 81* | 93*
Cc1c(C(=O)OCC(=O)N2CCC(C)CC2)oc2ccccc12 | 3 | -4 | -8 | 0 | 2 | . | .
COc1ccc(OC)c(/C=C/C(=O)N2CCN(S(=O)(=O)c3ccc(C)cc3C)CC2)c1 | 12 | -1 | -7 | -1 | 29* | -2 | -3
CCCOc1ccc(-c2nc(C#N)c(N3CCN(CC)CC3)o2)cc1 | 4 | -1 | 2 | . | 44* | + | +

Source: PubChem BioAssay
